According to PubChem BioAssay (NCI):
This is part of a sample that, as a whole, favours compounds with a hit. Of some 83,000 tested, about 20% had one in any assay.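 Negative percent growth values reflect cell death: -40 means 40% of the cells present at the start died, and -100 means all died.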 Calls of active or inactive are those of the source. How the source made its calls: active means growth percent below 10; inactive means the rest.

Columns and labels:
Assay in all cases: NCI-60 one-dose screen, 48 h (100 = growth as untreated, 0 = no growth, -100 = all killed)
Settings in all cases: 10 µM unless noted
[1] = tested on: NCI-H23 lung
[2] = tested on: NCI-H226 lung
[3] = tested on: NCI-H322M lung
[4] = tested on: HOP-62 NSCLC
[5] = tested on: NCI-H460 lung
[6] = tested on: HOP-92 NSCLC
[7] = tested on: NCI-H522 lung
[8] = tested on: A549/ATCC NSCLC
[9] = tested on: 786-0 renal

Measured: growth

CCCn1nc(-c2ccccc2)c2c(-c3ccccc3)onc2c1=O
inactive: [1] 85.6% | [2] 87.5% | [3] 95.4% | [4] 74.2% | [5] 98.1% | [6] 75.6% | [7] 62.6% | [8] 89% | [9] 94.1%

CCNCCNc1cc(-c2ccc(F)cc2)c(C#N)c2nc3ccccc3n12
inactive: [1] 77.8% | [2] 93.1% | [3] 66.3% | [4] 75.6% | [6] 52.1% | [7] 64.3% | [8] 46% | [9] 57.9%
active: [5] 3.07%

CCCCN1CCN(c2ccc3nc(-c4ccc5nc(-c6ccc(OCC)c(OCC)c6)[nH]c5c4)[nH]c3c2)CC1
active: [1] -55.9% | [4] -69.7% | [5] -84.3% | [7] -32.2% | [9] -87.4%
inactive: [2] 16.2% | [3] 14.1% | [6] 81.3% | [8] 37.7%

CCOc1cccnc1/C=N/NC(N)=S
inactive: [1] 73.8% | [2] 53.9% | [4] 64.9% | [5] 19.9% | [6] 46.5% | [7] 79.1% | [8] 48% | [9] 51.6%
active: [3] 6.61%

C(=C\c1nc2ccccc2[nH]1)/c1nc2ccccc2[nH]1
inactive: [1] 96.5% | [2] 92.6% | [3] 98.6% | [4] 110% | [5] 103% | [6] 95% | [7] 98% | [8] 99.1% | [9] 113%

COc1ccc(/C=C2\COc3ccc(O)cc3C2=O)c(OC)c1
inactive: [1] 83.4% | [2] 104% | [3] 86.5% | [4] 56.3% | [5] 40.6% | [6] 79.5% | [7] 39.1% | [8] 51.6% | [9] 91.2%

CCn1nc(C#Cc2c(C)ccc3c(Nc4ccc(Cl)cc4)nccc23)c2c(N)ncnc21
inactive: [1] 18.4% | [2] 14.8% | [3] 29.2% | [5] 10.6% | [6] 13.6% | [8] 16.8% | [9] 14.1%
active: [4] -0.0802% | [7] -15.4%

O=C(NC(=S)Nc1ccc(-c2nc3ccccc3[nH]2)cc1)c1ccc2ccccc2c1
active: [4] 8.8% | [5] 5.41% | [6] -1.16% | [9] -67.5%
inactive: [1] 58.1% | [2] 51.1% | [3] 21.5% | [7] 63.2% | [8] 26.3%

O=C(Nc1ccccc1Cl)OCCN1CCOCC1
inactive: [1] 99.7% | [2] 99% | [3] 98.7% | [4] 106% | [5] 109% | [6] 85.6% | [7] 64.5% | [8] 98.5% | [9] 88.7%

C=C1C(=O)O[C@H]2[C@H]1CC/C(Cn1cc(CNCCc3c[nH]c4ccccc34)nn1)=C\CC[C@@]1(C)O[C@@H]21
active: [7] 3.17%
inactive: [1] 95% | [2] 101% | [3] 86.8% | [4] 86.3% | [5] 104% | [6] 61.6% | [8] 95.7% | [9] 99.1%

CNC(=O)c1cc(Oc2ccc3nc(NC(=O)Nc4cc(C(F)(F)F)cc(C(F)(F)F)c4)sc3c2)ccn1
active: [1] -67.9% | [2] -13.7% | [3] -46.6% | [4] -70.5% | [5] -57.5% | [6] -54.6% | [7] -71.9% | [8] -71.4% | [9] -64%

Cc1c(C(=O)O[C@H]2[C@@H]3[C@H](C)CC[C@H]3[C@]3(C)O[C@@]2(C2CCCCC2)C[C@H]3OC(=O)CO)ccc2ccccc12
active: [5] -36% | [9] 9.76%
inactive: [1] 35.2% | [2] 30.5% | [3] 70.5% | [4] 29.7% | [6] 10.9% | [7] 19.6% | [8] 30.2%

C=C(C=O)[C@@H]1CC=C(C=O)CC1
active: [1] -4.9% | [3] -24.7% | [4] -19.7% | [5] -16.6% | [6] -39.9% | [7] 5.01% | [9] -19.3%
inactive: [2] 71.2% | [8] 15.6%

COc1cccc(/C=C2\COc3ccc(O)cc3C2=O)c1OC
inactive: [1] 86.6% | [2] 95.2% | [3] 90.5% | [4] 88.4% | [5] 67.8% | [6] 86.8% | [7] 28.7% | [8] 105% | [9] 86.1%

O=S(=O)(NCCNc1cc(-c2c(-c3cccc(O)c3)nc3sccn23)ccn1)c1ccc(Cl)cc1
inactive: [1] 79.1% | [2] 62.4% | [3] 86% | [4] 103% | [5] 58.3% | [6] 74.7% | [7] 66.1% | [8] 57.6% | [9] 62.1%

COc1cc2c(c(OC)c1OC)C(=O)/C(=C/c1cc(C)c(O)c(C)c1)S2
inactive: [1] 36.9% | [2] 34.3% | [3] 40.8% | [4] 46.5% | [5] 12.7% | [6] 54.6% | [7] 14.6% | [8] 44.4% | [9] 42.6%

CCOc1ccc(-c2nc3ccc(-c4nc5ccc(N6CCN(C)CC6)cc5[nH]4)cc3[nH]2)cc1OCC
inactive: [3] 42.1% | [4] 16.7% | [5] 17.2% | [6] 48.8% | [8] 79.2% | [9] 22.3%
active: [1] -7.66% | [2] -8.92% | [7] -18.2%

O=C1C2=C(CCN(Cc3ccccc3)C2)N2CCN=C2N1Cc1ccc(F)cc1F
inactive: [1] 32.2% | [2] 29% | [3] 45.4% | [4] 33.6% | [5] 15.5% | [6] 41.9% | [7] 24.2% | [8] 26.7% | [9] 55.2%

Nc1ccc2c(S(=O)(=O)O)ccc(S(=O)(=O)O)c2c1
inactive: [1] 100% | [2] 101% | [3] 121% | [4] 92.3% | [5] 101% | [6] 89.1% | [7] 85% | [8] 92.6% | [9] 97.8%

CC1(C)C(=O)/C(=C\c2cccnc2)C[C@]2(C)[C@H]3CC=C4[C@@H]5C[C@@](C)(C(=O)O)CC[C@]5(C)CC[C@@]4(C)[C@]3(C)CC[C@@H]12
inactive: [1] 102% | [2] 92.9% | [3] 93.1% | [4] 96.6% | [5] 101% | [6] 88.9% | [7] 87.1% | [8] 78.8% | [9] 101%

C=C(C)[C@@H]1CC[C@]2(CO)CC[C@]3(C)[C@H](CC[C@@H]4[C@@]5(C)C=C(C#N)C(=O)C(C)(C)[C@@H]5CC[C@]43C)[C@@H]12
active: [5] -7.1% | [6] 8.38%
inactive: [1] 16.6% | [2] 25.6% | [3] 21.4% | [4] 23.2% | [7] 24.1% | [8] 12.6% | [9] 14.8%

C=C(CNCCc1ccc(O)cc1)[C@@H]1CC[C@]2(COC3CCCCO3)CC[C@]3(C)[C@H](CC[C@@H]4[C@@]5(C)CCC(N)C(C)(C)[C@@H]5CC[C@]43C)[C@@H]12 (stereo partly specified)
active: [1] -89.1% | [2] -59.1% | [3] -95.1% | [4] -91.4% | [5] -84.2% | [6] -73.9% | [7] -84.3% | [8] -86.2% | [9] -79.4%

COc1ccc(-c2nc3sccn3c2/C=C/C(=O)c2c[nH]c3ccccc23)cc1
inactive: [1] 73.2% | [2] 66.8% | [3] 63.6% | [4] 71.7% | [5] 70.2% | [7] 55.6% | [8] 54.1% | [9] 78.8%
active: [6] -5.53%

CN1C[C@@H](c2ccc(Cl)cc2)[C@]2(NC(=S)N(c3ccccc3)C2=O)[C@@]12C(=O)NC1C=CC(Br)=C[C@H]12 (stereo partly specified)
inactive: [1] 76.1% | [2] 66% | [3] 77.4% | [4] 79.5% | [5] 65.5% | [6] 19.7% | [7] 49.3% | [8] 56.9% | [9] 54.3%

Fc1ccc(Nc2ccc3cc(OCCCN4CCOCC4)ccc3n2)cc1F
inactive: [1] 55.7% | [2] 76.8% | [3] 71.4% | [4] 65.9% | [5] 36.6% | [6] 52.8% | [8] 42.9% | [9] 48.6%
active: [7] -21.4%

CS(=O)(=O)c1ccc(-c2nc3cc(Cl)ccc3n2CC(=O)N/N=C/c2ccc(Cl)cc2)cc1
inactive: [1] 60.3% | [2] 84.8% | [3] 70.4% | [4] 56.4% | [5] 48.7% | [6] 68.1% | [7] 46% | [8] 68.5% | [9] 16.1%

COc1ccc2c(c1)/C(=C\c1sc(=S)[nH]c1O)C(C(=O)O)=N2
inactive: [1] 99.1% | [2] 99.3% | [3] 102% | [4] 116% | [5] 108% | [6] 91.6% | [7] 87.6% | [8] 99.8% | [9] 102%

N#Cc1cccc(-c2nc3ccccn3c2NCCN2CCOCC2)c1
inactive: [1] 98.6% | [2] 93.6% | [3] 87.1% | [4] 72.5% | [5] 98.8% | [6] 93% | [7] 85.8% | [8] 90.4% | [9] 96.1%

O=C(NCOC(O)C(Cl)(Cl)Cl)NCOC(O)C(Cl)(Cl)Cl (stereo unspecified)
inactive: [1] 102% | [2] 95.7% | [3] 91.7% | [4] 91.6% | [5] 112% | [6] 119% | [7] 82.8% | [8] 97.5% | [9] 99.2%
